According to PubChem BioAssay AID488969 (Vanderbilt High Throughput Screening Facility, 2010):
Over roughly 110,000 compounds, “z-score” has its median near -0.1; the highest 2% begin near 2. Many of the other results were omitted from the sample, so the highest values are more common in it than they were. Activity calls are given as the source filed them.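 The calls were made as follows: active = z-score in the third read window above 3 or below -3; inactive = the rest.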

target: Metabotropic glutamate receptor 8 (Rattus norvegicus) (UniProt P70579); experiment: rat mGluR8 modulators via GIRK flux, primary screen, cell-based, thallium flux, HTS (AID 488969); conditions: HEK293 rat mGluR8, GIRK (G protein-gated inwardly rectifying potassium channel) thallium flux, FluoZin2; at 10 µM; stronger effect = higher value; submaximal glutamate (EC20) added with thallium
Sequence (P70579 whole entry, looked up): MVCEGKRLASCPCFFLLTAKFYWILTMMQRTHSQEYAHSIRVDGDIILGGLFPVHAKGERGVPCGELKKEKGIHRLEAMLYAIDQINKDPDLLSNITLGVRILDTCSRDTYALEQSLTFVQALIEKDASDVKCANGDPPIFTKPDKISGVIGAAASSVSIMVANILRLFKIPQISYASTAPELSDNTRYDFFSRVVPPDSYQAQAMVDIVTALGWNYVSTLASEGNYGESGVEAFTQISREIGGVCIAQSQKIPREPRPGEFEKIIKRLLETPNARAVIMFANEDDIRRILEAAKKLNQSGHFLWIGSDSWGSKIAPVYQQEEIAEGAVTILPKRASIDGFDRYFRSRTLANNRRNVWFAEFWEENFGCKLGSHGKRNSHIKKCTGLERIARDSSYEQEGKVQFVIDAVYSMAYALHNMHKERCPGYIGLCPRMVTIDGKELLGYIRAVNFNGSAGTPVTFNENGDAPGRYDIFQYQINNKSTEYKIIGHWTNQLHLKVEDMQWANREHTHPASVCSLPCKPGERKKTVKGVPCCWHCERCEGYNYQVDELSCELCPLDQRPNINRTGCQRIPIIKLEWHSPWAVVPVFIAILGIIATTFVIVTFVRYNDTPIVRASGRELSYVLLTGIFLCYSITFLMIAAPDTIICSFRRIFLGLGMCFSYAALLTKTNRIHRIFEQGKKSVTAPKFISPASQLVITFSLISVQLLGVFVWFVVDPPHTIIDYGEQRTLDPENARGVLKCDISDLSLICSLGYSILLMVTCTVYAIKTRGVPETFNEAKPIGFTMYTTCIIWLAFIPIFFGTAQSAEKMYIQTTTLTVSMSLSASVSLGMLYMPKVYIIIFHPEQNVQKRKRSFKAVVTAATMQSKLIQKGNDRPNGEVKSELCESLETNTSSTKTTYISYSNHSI

SMILES	z-score
O=C(CNC(=O)c1cccs1)NC1=NCCS1	0.647
O=C(CCC(=O)OCC(=O)c1cccc([N+](=O)[O-])c1)Nc1ccccc1Cl	0.0825
Cc1ccc(C(=O)Nc2cccnc2)cc1S(=O)(=O)N1CCOCC1	0.265
Cc1cccc(CN2C(=O)N/C(=C/c3ccc(C)s3)C2=O)c1	-0.147
O=C(Nc1ccc(Oc2ccc3ccccc3c2)cc1)c1ccco1	0.388
Cc1cc2ccccc2c(=O)n1CC(=O)NCC1COc2ccccc2O1 (configuration not stated)	0.0188
COc1cc2[nH]c(=S)n(CCN3CCOCC3)c(=O)c2cc1OC	-0.262
CC(O)CN(C)CC/C=C1/c2ccccc2CSc2ccccc21 (configuration not stated)	0.694
CCc1cc2c(SCC(=O)c3ccccc3)ncnc2s1	0.275
C=CCN(CC=C)S(=O)(=O)c1ccc(NC(=S)NC(=O)c2ccc(-c3ccccc3)cc2)cc1	-0.107
Cc1ccc(-c2cc(-c3n[nH]c(=S)o3)c3ccccc3n2)cc1	8.6 (active)
C/C(=N\NC(=O)COc1ccc(C(C)(C)C)cc1)c1ccc(-n2ccnc2)cc1	0.123
NC(=O)C1CNc2ccccc2O1 (configuration not stated)	2.79
NC(=S)N/N=C/c1ccc(-c2cc(Cl)ccc2Cl)o1	2.21
O=C(NCc1ccco1)c1sc(=S)n2c1[nH]c(=O)c1ccccc12	2.75
CN=Cc1sc2ccccc2c1O	0.0625
Cc1cccc(CSc2ncnc3c2cnn3Cc2ccccc2)c1	-0.46
COc1ccc(C/C(C)=N/NC(=S)Nc2ccc(C)c(C)c2)cc1	1.65
O=C(COc1ccc(S(=O)(=O)NC2CCCCC2)cc1Cl)N1CCN(c2ccccc2)CC1	1.16
CS(=O)(=O)N1N=C(c2ccc3nccnc3c2)CC1c1ccccc1 (configuration not stated)	-0.111
COc1ccc(C2(CNC(C)=O)CCOCC2)cc1OC	0.1
COc1ccc(C(=O)NC(=S)NCCO)cc1Br	4.72 (active)
COc1nc(-c2ccccc2)cc(-c2ccc(OC)c(OC)c2)n1	-0.612
CC(=O)Nc1ccc(OCC(O)CN2C(C)CCCC2C)cc1 (configuration not stated)	-0.417

SMILES	z-score
Cc1cccc(C)c1NC1=NC(=S)N(c2ccccc2)C12CCOC(C)(C)C2 (configuration not stated)	0.847
Oc1cccc(NC(=S)Nc2ccc(SC(F)F)cc2)c1	2.92
O=C(NN1C(=O)C2C3C=CC(C4CC34)C2C1=O)c1ccc(Cl)cc1Cl (configuration not stated)	-0.0308
Cc1sc2nc(C3CC3)nc(SCC(=O)N3c4ccccc4CC3C)c2c1C (configuration not stated)	-0.291
NS(=O)(=O)c1ccc(Cc2ncc(C(F)(F)F)cc2Cl)s1	1.4
Cc1cc(Oc2ccc3ccccc3c2)nc(SCC(=O)c2ccccc2)n1	-0.14
c1ccc2c(c1)c1ccccc1n2CN1CCOCC1	-0.144
O=C(/C(=C/c1ccc(Cl)cc1)c1nc2ccccc2[nH]1)c1ccccc1	-0.287
Cc1ccc(C(=O)NC2(C(F)(F)F)N=C3SCCN3C2=O)cc1 (configuration not stated)	2.91
CCOc1ccc(-c2cc(C)n3nc(C(N)=O)cc3n2)cc1	5.02 (active)
Cc1ccc(-c2[nH]n3c(=O)c4c(nc3c2C)CCCC4)cc1	11 (active)
Cc1ccc(OCC(=O)Nc2ccccc2N2CCOCC2)c(C)c1	0.00977
Cc1sc2nc(C(C)C)nc(SCC(=O)NCc3ccco3)c2c1C	17 (active)
COc1ccc(N(C(=O)c2cnsn2)C(C(=O)NC2CCCCC2)c2ccncc2)cc1 (configuration not stated)	0.0313
O=C(O)c1ccc2c(c1)ncn2C1CCCCCC1	0.321
CCCN(CCC)CCNC(=O)c1cc2c(=O)n(C)c3ccccc3c2n1C	1.86
CCOC(CNC(=O)CCc1c(C)nc2nc(C)nn2c1C)OCC	-0.308
Cc1ccc2nc(-c3ccc(NC(=S)NC(=O)C(C)C)cc3)sc2c1	-0.127
Cc1ccc(-n2c(N)c(C(=O)NCc3ccco3)sc2=S)cc1	-0.322
C/C(=N\Nc1cc(-c2ccccc2)nc(-c2ccc(Br)cc2)n1)c1cccc(N)c1	-0.0597
CCOc1ccc(OCC)c(NC(=O)c2[nH]c(C)c(C(C)=O)c2C)c1	0.862
CN(C(=O)COC(=O)C1CCN(S(=O)(=O)c2cccs2)CC1)C1CCS(=O)(=O)C1 (configuration not stated)	0.776
CC(C)Oc1cc(NC(=O)CSCC(=O)Nc2cccc(C(F)(F)F)c2)c(Cl)cc1Cl	-0.183
CCCC(=O)Nc1cccc(NC(=S)NC(=O)C(C)Oc2ccc(Cl)cc2Cl)c1 (configuration not stated)	-0.0105

SMILES	z-score
CCOC(=O)c1csc(NC(=O)Nc2cccc(Cl)c2)n1	-0.0455
COc1ccccc1Nc1nnc(C)c(=O)[nH]1	-0.361
Cc1nn(CC(=O)NCc2ccc(OC(C)C)cc2)c(=O)c2cc3occc3n12	-0.4
CC(C)Oc1cccc(C(=O)NC(=S)Nc2cccc(NC(=O)c3ccccc3Cl)c2)c1	-0.41
CCN(CC)C(=O)c1sc(NC(=O)c2ccc(C)c([N+](=O)[O-])c2)c(C#N)c1C	0.0677
COc1ccc(Cn2nnnc2C(c2ccccc2Cl)N2CCN(C3CCCC3)CC2)cc1 (configuration not stated)	1.79
CN(C)C(CNS(=O)(=O)c1ccc(Cl)cc1)c1cccnc1 (configuration not stated)	-0.0299
CC(=O)Nc1nc(-c2cccs2)cs1	-0.281
COc1ccc(C(C(=O)NC(C)(C)C)N(CC2CCCO2)C(=O)CCC(=O)Nc2cc(C)on2)cc1 (configuration not stated)	-0.202
CCc1ccc2c(c1)C1(NN=C(c3cccc4ccccc34)S1)C(=O)N2 (configuration not stated)	4.02 (active)
C=CCN(CC=C)S(=O)(=O)c1ccc(NC(=S)NC(=O)c2ccco2)cc1	10.3 (active)
Cc1ccc(-c2nnc(-c3ccccc3)o2)cc1	-0.254
O=C1CC(c2ccncc2)c2cc3c(cc2N1)OCO3 (configuration not stated)	0.106
CCCCSc1nc(N)c(NC(=O)c2ccco2)c(=O)[nH]1	3.07 (active)
CCN(CC(=O)Nc1cccc(OC)c1)c1ncnc2sc(C)c(C)c12	-0.125
Cc1nnc2c3ccccc3c(-c3cccc4ccccc34)nn12	-1.04
C=CCN1CCN(C(c2ccc(Cl)cc2)c2nnnn2CCc2ccc(OC)c(OC)c2)CC1 (configuration not stated)	2.29
Cc1cc(C)c(NC(=O)c2ccccc2N(C)S(C)(=O)=O)c(C)c1	0.0701
O=C(N1CCOCC1)N1CCN(C(=O)N(c2ccccc2)c2ccccc2)CC1	-0.217
O=C(O)CCCN1C(=O)/C(=C/c2ccc(-c3nc4ccccc4s3)o2)SC1=S	0.773
CC(Cc1ccccc1)NC(=O)c1ccc([N+](=O)[O-])cc1 (configuration not stated)	-0.0984
CCc1cccc(NC(=O)C2CCCC2)c1	0.366
C=C(C)CNC(=S)Nc1nc2c(cc1C(=O)OCC)CCCC2	3.56 (active)
COc1ccc(C)cc1NC(=S)NNC(=O)c1ccccc1Cl	0.678

SMILES	z-score
COC(=O)CC(=O)CSc1nc2c(cc1C#N)CCC2	-0.106
O=C(NCCCN1CCCCCC1)c1ccc2c(c1)NC(=O)C(N1CCOCC1)S2 (configuration not stated)	0.756
O=C(Nc1cccc(-c2nnc(-c3ccccc3)o2)c1)C1CCCCC1	-0.0325
CCOC(=O)NC1(NCC(C)C)Oc2ccccc2O1	-0.313
CCOC(=O)/C(N=Nc1c(Br)cc(Br)cc1Br)=C(\C)O	0.239
Cc1ccc(OCc2nn3c(-c4ccco4)nnc3s2)cc1	-1.14
C/C(=N/NC(=S)Nc1ccccc1)c1ccc2c(c1)OCO2	7.92 (active)
O=C(NCCN1CCCC1)c1ccc2c(=O)n(CCc3ccccc3)c(=O)[nH]c2c1	1.17
CC(=O)Nc1c(C(=O)N2CCOCC2)cnn1-c1ccc(C)c(C)c1	-0.0497
N/C(Cc1cccs1)=N\OC(=O)COc1ccccc1Cl	-2.93
Cc1ccccc1CSCc1nc2ccccc2[nH]1	-0.127
CCOC(=O)COc1c(OC)cc(Cl)cc1C1Nc2ccccc2C(=O)N1c1ccccc1 (configuration not stated)	0.355
O=C(NCc1ccncc1)/C(=N/O)c1ccccc1	1.14
COc1ccc(CNC(=O)CN(C(=O)c2ccc(CN3CCOCC3)o2)C2CCCC2)cc1	-0.1
N#Cc1nc(-c2ccccc2F)oc1N1CCCC1	-0.139
O=C(Nc1ccc2oc(-c3ccccc3)nc2c1)C1CCCO1 (configuration not stated)	-0.123
CN(/N=C/c1ccc(O)cc1O)c1nc(-c2ccccc2)cc(-c2ccccc2)n1	0.141
CC1=NN(C(=O)COc2ccc(C)c(C)c2)C(O)(c2ccc(Cl)cc2)C1 (configuration not stated)	-0.32
COCc1nnc(NC(=O)c2ccc(S(=O)(=O)N3CCCCCC3)cc2)o1	-0.164
Cc1ccccc1C(=O)NNC(=O)Cc1ccccc1	-0.146
Cc1cc(C)n(C(=O)CNC(=O)C(c2ccccc2)c2ccccc2)n1	-0.473
COC(=O)c1c(NS(C)(=O)=O)sc2c1CCCC2	0.0189
O=C(N1CCOCC1)N1CCN(C(=O)N2CCOCC2)CC1	-0.108
O/N=C/c1cc(Cl)ccc1OCc1cccc2ccccc12	2.76

SMILES	z-score
CCC1CCCCN1c1cc(C)nc2cc(-c3cccc(C)c3)nn12 (configuration not stated)	-0.0418
CCN(CC)S(=O)(=O)c1ccc(-c2nnc(SCC(=O)Nc3ccc(OC)c(OC)c3)o2)cc1	0.581
COc1cc(OC)cc(C(=O)NC(=S)NCCc2ccccc2)c1	2.08
O=C(Cc1ccccc1)N/N=C/c1cc(Br)c(Br)o1	-0.248
CCOc1ccc(N=Cc2c(C)[nH]n(-c3nc4ccccc4[nH]3)c2=O)cc1	0.0911
CC(C)NC(=O)c1ccccc1NC(=O)/C=C/c1cccc([N+](=O)[O-])c1	-0.52
Cn1cc(CN2CCc3ccccc3C2)c2ccccc21	0.58
O=C(CSc1nc2cc(C(F)(F)F)ccc2n1Cc1ccccc1)NC1CCS(=O)(=O)C1 (configuration not stated)	-0.137
O=C(CCCn1c(=S)[nH]c2ccccc2c1=O)NC1CCCCC1	0.0447
Cc1ccc(N/C(SCc2ccccc2C)=C(/C#N)C(=O)NCc2ccco2)cc1C	-0.331
CC(Sc1ncnc2ccccc12)C(=O)Nc1ccc2c(c1)OCCO2 (configuration not stated)	-0.25
S=C(Nc1cccc(Cl)c1)Nc1ccccc1Oc1ccccc1	15.4 (active)
Cc1cc2c(cc1C)C(c1ccccc1Br)CC(=O)N2 (configuration not stated)	0.617
CN(C)CC1CCCCC1C1(O)c2ccccc2CSc2sccc21 (configuration not stated)	1.47
O=C(Nc1ccccc1)N1CCN(c2ccc(C(F)(F)F)cn2)CC1	-0.362
CCC/C=N/NC(=O)c1[nH]c2c([N+](=O)[O-])cccc2c1C	2.02
COc1ccc(Cl)cc1C(=O)NNC(=S)NC(=O)c1cc(-c2ccccc2)nc2ccccc12	1.06
CC1(C)Cc2c(ccc3ccccc23)C(NNC(=O)c2cccnc2)=N1	0.408
Cc1ccc(OCC(=O)NNC(=O)C(C)Sc2ncnc3sc(C)c(C)c23)cc1 (configuration not stated)	7.7 (active)
COc1cccc(/C(O)=C2/C(=O)C(=O)N(Cc3ccco3)C2c2ccncc2)c1 (configuration not stated)	-0.192
O=C(C[n+]1cc(-c2ccc(Cl)c(Cl)c2)n2c1CCC2)OCc1ccccc1	0.0701
